Several values for one entry are separate records, joined by “and”; a condition that tells them apart may be missing. Identical values can stand only once. Results filed as inconclusive are left out. Activity calls are given as the source filed them. Calls come from the whole dose curve; as a rule, active = well fitted cell-killing curve with a large enough effect; inconclusive = small, poorly fitted or top-dose-only effect, or effect the other way; inactive = no such curve, though single readings can be large or run the other way.

The text below walks through data of PubChem BioAssay (NCATS).
Potency is the fitted concentration of half-maximal effect.

The nature of the test: Quantitative High-Throughput drug screen in 47 multiple myeloma cell lines against the NCATS MIPE library collection: INA6_PLB cell viability assay (AID 1918965; note: nearly all actives have a fitted effect of over 55% in size). Conditions: INA6 myeloma viability, CellTiter-Glo ATP luminescence, 48 h; series mostly up to 45.8 µM. From the text: PI: Beverly A. Mock Ph.D.
Laboratory of Cancer Biology and Genetics,
Center for Cancer Research, National Cancer Institute,
National Institute of Health, Bethesda, Maryland
Drug resistance and disease progression are common in multiple myeloma (MM) patients, underscoring the need for new therapeutic combinations. […] We hypothesized that effective combinations would reduce MYC expression and enhance p16 activity. […] These preclinical data identify potentially useful drug combinations for evaluation in drug-resistant MM and reveal potential mechanisms of combined drug sensitivity.
Described herein is the primary MIPE qHTS used to cherrypick compounds. Validated compounds were then further tested for potential synergistic activiy.
[1] Peat TJ, Gaikwad SM, Dubois W, Gyabaah-Kessie N, Zhang S, Gorjifard S, Phyo Z, Andres M, Hughitt VK, Simpson RM, Miller MA, Girvin AT, Taylor A, Williams D, D'Antonio N, Zhang Y, Rajagopalan A, Flietner E, Wilson K, Zhang X, Shinn P, Klumpp-Thomas C, McKnight C, Itkin Z, Chen L, Kazandijian D, Zhang J, Michalowski AM, Simmons JK, Keats J, Thomas CJ, Mock BA. Drug combinations identified by high-throughput screening promote cell cycle transition and upregulate Smad pathways in myeloma. Cancer Lett. 2023 Aug 1;568:216284. doi: 10.1016/j.canlet.2023.216284. Epub 2023 Jun 24. PMID: 37356470; PMCID: PMC10408729.
SEQUENCE No. (e.g., 1, 2, 3, etc.); […] (e.g., Cells, Incubation, Reagent, etc.); VALUE and DESCRIPTION.
1; Cells; 5 uL; white, solid bottom 1536-well Greiner assay plate.
2; Compounds; 23 nL; Kalypsis pin tool (Wako USA) equipped with a 1536-well pin head to transfer to the assay plates.
3; Incubation; 48 hours; 37C incubation.
4; Reagent;5uL; CellTiter Glo (Promega).
5; Detector; 425V; Luminescence; Viewlux PerkinElmer.
NOTES (numbers refer to Sequence numbers above)
1. The cell-based screening methods employed in this study were like those previously published. Briefly, the corresponding myeloma cell lines were screened in 1,536-well plates with 500 cells, 5-uL per well for inhibition of cell viability (assessed by measuring ATP levels with CellTiterGlo).
2. NCATS MIPE 4.0 library of approved and investigational drugs were added using the Kalypsis pin tool. Wells treated with DMSO only for 100% viability and media only wells for 0% viability were used as controls.
3. The assay plates were covered and incubated for 48 hours in a 37C, 5% CO2 incubator with controlled humidity.
4. After 48 hours, CellTilter-GloTM luminescent substrate mix (Promega) reagent was added to the assay plate and plates we incubated for 5 min at room temperature.
5. Signal was measured as median relative luminescence units on a ViewLux (PerkinElmer) multiplate reader.
[1] Heske CM, Davis MI, Baumgart JT, Wilson K, Gormally MV, Chen L, Zhang X, Ceribelli M, Duveau DY, Guha R, Ferrer M, Arnaldez FI, Ji J, Tran HL, Zhang Y, Mendoza A, Helman LJ, Thomas CJ. Matrix Screen Identifies Synergistic Combination of PARP Inhibitors and Nicotinamide Phosphoribosyltransferase (NAMPT) Inhibitors in Ewing Sarcoma. Clin Cancer Res. 2017 Dec 1;23(23):7301-7311. doi: 10.1158/1078-0432.CCR-17-1121. Epub 2017 Sep 12. PMID: 28899971; PMCID: PMC6636827.
A general note: ATP-based viability assays read luminescence as a measure of living cells.
As to `Cc1cc(Nc2nc(N[C@@H](C)c3ncc(F)cn3)ncc2Cl)n[nH]1`, the Potency is 5.26 µM (active).
Regarding `CCn1c(-c2nonc2N)nc2cnc(Oc3cccc(NC(=O)c4ccc(OCCN5CCOCC5)cc4)c3)cc21`, the Potency was 2.64 µM (active).
Take `Nc1cccc(S(=O)(=O)N2CCCN(S(=O)(=O)c3ccc4c(c3)OCCO4)CC2)c1`: the Potency result is “inactive”.
With `COc1ccc(-c2ccc3c(N4CCOCC4)nc(N4C[C@@H](C)O[C@@H](C)C4)nc3n2)cc1CO`, the Potency was 5.9 µM (active).
Regarding `CC(C)(C)NCC(O)c1ccc(O)c(CO)c1` (stereo not given), the Potency result was “inactive”.
With `Oc1cccc(-c2nc(N3CCOCC3)c3oc4ncccc4c3n2)c1`, the Potency was 0.215 µM (active).
For `COc1ccc2c3n(c(=NC(=O)c4cccnc4)nc2c1OC)CCN3`, the Potency is 23.5 µM (active).
As to `CCC(=O)N[C@H]1CC[C@H](C(=O)N(C)c2ccc(-c3nc4ccccc4o3)cc2)C1`, the Potency is 14.8 µM (active).
For the compound `Cc1cc2c(C(C)C)c(O)c(O)c(C=O)c2c(O)c1-c1c(C)cc2c(C(C)C)c(O)c(O)c(C=O)c2c1O`, the Potency is 9.35 µM (active).
In the case of `O=S(=O)(N=Cc1c(O)ccc2ccccc12)c1cccs1`, the Potency is 2.64 µM (active).
As to `CS(=O)(=O)c1ccc(C(=O)Nc2ccc(Cl)c(-c3ccccn3)c2)c(Cl)c1`, the Potency was 4.18 µM (active).
Regarding `CCCn1c(=O)c2[nH]c(C34CC5CC3C[C@@H](C5)C4)nc2n(CCC)c1=O`, the Potency entry was “inactive”.
Turning to `CCCC(CCC)C(=O)O`, the Potency entry is “inactive”.
In the case of `Nc1nc2[nH]cc(CCc3ccc(C(=O)N[C@@H](CCC(=O)O)C(=O)O)cc3)c2c(=O)[nH]1`, the Potency is 0.743 µM (active).
To `Cc1cc2c(F)c(Oc3ncnn4cc(OC[C@@H](C)O)c(C)c34)ccc2[nH]1` belongs 18.7 µM (active); to `NC(N)=NC(=O)c1nc(Cl)c(N)nc1N`, 5.26 µM (active); to `COc1c(Cl)cc2c([nH]c3cnccc32)c1NC(=O)c1cccnc1C`, 2.96 µM (active).
For `COc1ccc(-c2c(-c3ccc(O)cc3O)n[nH]c2C)cc1`, the Potency is 38.2 µM (active).
`S=C(NCc1ccc2c(c1)OCO2)N1CCN(c2ncnc3c2oc2ccccc23)CC1`: the Potency was 1.08 µM (active).
In the case of `CNC(=O)c1ccc(C)c(-n2c(C)cc(OCc3ccc(F)cc3F)c(Br)c2=O)c1`, the Potency is 16.6 µM (active).
Turning to `Nc1nc2ccc(OC(F)(F)F)cc2s1`, the Potency entry is “inactive”.
To `CNC[C@H](O)c1cccc(O)c1` belongs “inactive”; to `COc1cc2nccc(Oc3ccc(NC(=O)NC4CC4)c(Cl)c3)c2cc1C(N)=O`, 16.6 µM (active).
With `Cc1cccc(-c2[nH]c(C(C)(C)C)nc2-c2ccc3nccnc3c2)n1`, the Potency was 7.43 µM (active).
As to `Fc1ccc(Cl)cc1-c1nc(Nc2ccncc2)c2nccnc2n1`, the Potency is 16.6 µM (active).
Regarding `O=C(c1cc(Cc2n[nH]c(=O)c3ccccc23)ccc1F)N1CCN(C(=O)C2CC2)CC1`, the Potency is 16.6 µM (active).
To `C[C@@H]1CN(Cc2ccc(F)cc2)[C@@H](C)CN1C(=O)c1cc2c(C(=O)C(=O)N(C)C)cn(C)c2cc1Cl` belongs 20.9 µM (active); to `CCCS(=O)(=O)Nc1ccc(F)c(C(=O)c2c[nH]c3ncc(-c4ccc(Cl)cc4)cc23)c1F`, 8.33 µM (active); to `CC(C[N+](C)(C)C)OC(N)=O` (stereo not given), “inactive”.
In the case of `COc1ccc([C@@H]2CC(=O)c3c(O)cc(O[C@@H]4O[C@H](CO[C@@H]5O[C@@H](C)[C@H](O)[C@@H](O)[C@@H]5O)[C@@H](O)[C@H](O)[C@@H]4O)cc3O2)cc1O`, the Potency result was “inactive”.
Consider `CCOc1cc(C(=O)Nc2ccc(Cl)c(-c3nc4ccccc4[nH]3)c2)cc(OCC)c1OCC`, for which the Potency was 11.8 µM (active).
In the case of `CN[C@@H](C)C(=O)N[C@H]1CCCC[C@H]2CC[C@@H](C(=O)N[C@@H](c3ccccc3)c3cn(CCCCc4ccc(CCCCn5cc([C@@H](NC(=O)[C@@H]6CC[C@@H]7CCCC[C@H](NC(=O)[C@H](C)NC)C(=O)N76)c6ccccc6)nn5)cc4)nn3)N2C1=O`, the Potency was 8.33 µM (active).
As for `CC(C=CC1=C(C)CCCC1(C)C)=CC=CC(C)=CC(=O)O`, the Potency was 14.8 µM (active) and 5.9 µM (active).
With `O=NN(CCCl)C(=O)NCCCl`, the Potency result was “inactive”.
The figure for `COc1ccc(COc2cc3oc(=O)c4cc(C(C)O)ccc4c3cc2OC)cc1` (stereo not given) is 18.7 µM (active).
On to `NS(=O)(=O)c1cc2c(cc1Cl)NC=NS2(=O)=O`, for which the Potency entry is “inactive”.
The entry for `CCc1ccc(CCOc2ccc(CC3SC(=O)NC3=O)cc2)nc1` (stereo not given) is “inactive”.
With `CCCS(=O)(=O)Nc1ccc(F)c(C(=O)c2c[nH]c3ncc(Cl)cc23)c1F`, the Potency was 2.96 µM (active).
Consider `O=C(C1CC1)N1CC[C@@H](Cn2c(-c3ccc(-c4ccc5occc5c4)cc3)nc3cnccc32)C1`, for which the Potency is 20.9 µM (active).
For the compound `C1COC(NC(C2CC2)C2CC2)=N1`, the Potency was 9.35 µM (active).
